TDP1 cell noCPT: qHTS for Inhibitors of human tyrosyl-DNA phosphodiesterase 1 (TDP1): qHTS in cells in absence of CPT; Potency, µM (doses to about 46.2 µM), actives largely listed as inhibitors; 15% of 420,000 active; AID 686978, 2013; DT40 Tdp1-/- hTDP1 cells, no CPT, ATP luminescence, 48 h; note: nearly all actives have a fitted effect of over 55% in size
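No-CPT arm: Tdp1-/-;hTDP1 DT40 cells (400/well) plus compounds, incubated ≥48 hr at 37 °C. Readout CellTiter-Glo luminescence.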
TDP1 cell CPT: DT40-hTDP1 cell growth loss with CPT | chicken DT40 Tdp1-/-;hTDP1 cells + 20 nM CPT, ATP luminescence, 48 h | Potency, µM (titrated, usually from 46.2 µM), hits mostly inhibitors | 12% of 420,000 active | AID 686979; note: nearly all actives have a fitted effect of over 55% in size
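Cell growth measured by CellTiter-Glo luminescence after a minimum 48 h, 37 C compound exposure with 20 nM CPT in Tdp1-knockout DT40 cells stably expressing hTDP1, seeded 400/well; qHTS titration format.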
IL-1B inflam inh: blocks inflammasome-driven IL-1 beta release. THP-1 LPS/ATP IL-1B secretion, AlphaLISA, 16 h; active compounds read low. activity change, % at 57.5 µM. 4.7% of 360,000 active; in the data active = activity change below about -50%; inconclusive = mostly about -30% to -49%
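THP-1 cells pretreated 1 hr with compounds (up to 57.5 uM final), then stimulated with LPS (250 ng/mL final) plus ATP (1.25 mM final); secreted IL-1B measured by AlphaLISA after 16 hr, decreased signal indicating inhibition.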
HT1080 IDH1KD tx: toxicity to HT-1080 IDH1 knockdown cells (counter line); HT-1080 IDH1 knockdown viability, ATP luminescence, 48 h; Potency, µM (series often up to 46.1 µM), most hits filed as cytotoxic; 2% of 360,000 active
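Viability of IDH1-knockdown HT-1080 fibrosarcoma cells was assessed by CellTiter-Glo after 48 h at 37 °C with titrated compound; concentration-effect curves were classified by fit quality and response size.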
HT1080-NT tox: kills 2HG-producing HT-1080-NT fibrosarcoma cells | HT-1080-NT fibrosarcoma viability, CellTiter-Glo ATP luminescence, 48 h | 1.6% of 360,000 active | Potency, µM (titrated, usually from 46.1 µM), actives largely listed as cytotoxic | AID 686970;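 note: NT is the 2HG producing partner of a matched IDH1 knockdown line; nearly all actives have a fitted effect of over 55% in size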
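Viability of the 2HG-overproducing fibrosarcoma line after 48 hours of compound exposure at 37 degrees C was determined by luminescence with CellTiter-Glo, and concentration-effect curves were then fitted and categorized.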
ALOX12 inh: inhibitors of human 12S-lipoxygenase ALOX12; AID 1671190; Potency, µM (highest dose often 108 µM), most hits filed as inhibitors; purified 12hLO, xylenol orange hydroperoxide absorbance; 1.1% of 580,000 active
Target sequence (P18054 whole entry, looked up): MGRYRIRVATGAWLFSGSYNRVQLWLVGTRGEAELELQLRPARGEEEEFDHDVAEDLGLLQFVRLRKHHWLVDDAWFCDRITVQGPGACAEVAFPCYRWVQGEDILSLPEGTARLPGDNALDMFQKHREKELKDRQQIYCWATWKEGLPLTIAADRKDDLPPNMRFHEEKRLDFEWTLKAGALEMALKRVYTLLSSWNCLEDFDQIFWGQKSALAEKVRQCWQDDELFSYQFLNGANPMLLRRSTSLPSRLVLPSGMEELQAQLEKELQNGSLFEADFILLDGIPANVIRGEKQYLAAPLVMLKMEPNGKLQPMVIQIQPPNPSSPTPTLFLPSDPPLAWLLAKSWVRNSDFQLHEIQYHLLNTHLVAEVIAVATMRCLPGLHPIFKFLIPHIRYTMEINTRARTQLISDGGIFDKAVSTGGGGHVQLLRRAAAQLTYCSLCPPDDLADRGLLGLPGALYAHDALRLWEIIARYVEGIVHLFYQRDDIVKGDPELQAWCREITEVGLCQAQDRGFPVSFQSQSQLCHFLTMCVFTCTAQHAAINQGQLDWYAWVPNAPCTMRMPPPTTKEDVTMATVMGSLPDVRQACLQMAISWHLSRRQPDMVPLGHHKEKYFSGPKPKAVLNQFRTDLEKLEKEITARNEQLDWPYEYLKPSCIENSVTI
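Purified human 12hLO (150 nM final) in 25 mM Hepes, 0.01% Triton X-100, pH 7.0 was preincubated 15 min at room temperature with compound. Then 40 uM arachidonic acid was added, 30 min. Hydroperoxide was read by Fe-XO absorbance ratio 573/405 nm.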
Large screens that a line does not name were inactive; ! = repeats disagree. This excerpt belongs to a sample that is enriched for hits. Unless noted, calls come from the whole dose curve; as a rule, active = well fitted curve in the direction sought with a large enough effect; inconclusive = small, poorly fitted or top-dose-only effect, or another doubt; inactive = no such curve, though single readings can be large; an effect the other way counts as inactive or inconclusive.

O=C(O)C1=NOC2CN(CC3CC3)CC12 (stereo not drawn)	none (no result: TDP1 cell noCPT, TDP1 cell CPT, IL-1B inflam inh, HT1080 IDH1KD tx, HT1080-NT tox)
O=C(C1CCCCC1)N1Cc2ccccc2-n2nncc2C1	none
C#C[C@H]1CN2CC[C@H]1C[C@@H]2COC(=O)NCCC	ALOX12 inh 8.91µM (no result: TDP1 cell noCPT, TDP1 cell CPT, IL-1B inflam inh, HT1080 IDH1KD tx, HT1080-NT tox)
CCN(CC)C(=O)c1ccc(NC(=O)COc2ccc([N+](=O)[O-])cc2Cl)cc1	TDP1 cell noCPT 20.6µM, TDP1 cell CPT inconclusive
CN1CCC[C@@H]1c1cccnc1	ALOX12 inh inconclusive (no result: IL-1B inflam inh, HT1080 IDH1KD tx, HT1080-NT tox)
C#C[C@H]1CN2CC[C@H]1C[C@@H]2CNS(=O)(=O)CCC	none (no result: TDP1 cell noCPT, TDP1 cell CPT, IL-1B inflam inh, HT1080 IDH1KD tx, HT1080-NT tox)
O=S(=O)(c1ccc2ccccc2c1)N1Cc2cc(Br)ccc2-n2nncc2C1	none (no result: TDP1 cell noCPT, TDP1 cell CPT, IL-1B inflam inh, HT1080 IDH1KD tx, HT1080-NT tox)
CCOP(=O)(C#Cc1ccccc1)C(O)c1ccc(Br)cc1 (stereo not drawn)	TDP1 cell noCPT inconclusive, TDP1 cell CPT inconclusive
COc1ccc(OC)c(C(O)C(C)N)c1 (stereo not drawn)	none
O=C(NC[C@H]1C[C@@H]2CCN1C[C@@H]2CN1CCCCC1)c1ccccc1	none (no result: TDP1 cell noCPT, TDP1 cell CPT, IL-1B inflam inh, HT1080 IDH1KD tx, HT1080-NT tox)
Cc1cccc(N2CCc3c2nc2ccccc2c3N)c1	TDP1 cell noCPT inconclusive, TDP1 cell CPT 14.6µM, IL-1B inflam inh -91.4!, ALOX12 inh inconclusive
COc1cc2c(cc1O)C[C@H]1c3c(cc(O)c(OC)c3-2)CCN1C	none
O=C(O)C1=NOC2CN(Cc3cncs3)CC12 (stereo not drawn)	ALOX12 inh 12.6µM (no result: TDP1 cell noCPT, TDP1 cell CPT, IL-1B inflam inh, HT1080 IDH1KD tx, HT1080-NT tox)
C=C[C@H]1CN2CC[C@H]1C[C@@H]2CNS(=O)(=O)c1ccc2ccccc2c1	none (no result: TDP1 cell noCPT, TDP1 cell CPT, IL-1B inflam inh, HT1080 IDH1KD tx, HT1080-NT tox)
COc1ccc(-c2cc([C@H]3CN4CC[C@H]3C[C@@H]4CNC(C)=O)n(C)n2)cc1	none (no result: TDP1 cell noCPT, TDP1 cell CPT, IL-1B inflam inh, HT1080 IDH1KD tx, HT1080-NT tox)
CCCN1CCc2cccc3c2C1Cc1ccc(O)c(O)c1-3 (stereo not drawn)	TDP1 cell CPT 3.66µM, ALOX12 inh inconclusive (no result: IL-1B inflam inh, HT1080 IDH1KD tx, HT1080-NT tox)
CN(C)S(=O)(=O)c1cccc(C(=O)N2CCC(C(=O)O)(c3ccccc3)CC2)c1	none
CCCCc1cn(C[C@H]2C[C@@H]3CCN2C[C@@H]3C(=O)Nc2ccccc2)nn1	none (no result: TDP1 cell noCPT, TDP1 cell CPT, IL-1B inflam inh, HT1080 IDH1KD tx, HT1080-NT tox)
Cc1n[nH]c(C)c1CCCCOc1ccc([N+](=O)[O-])cc1	TDP1 cell noCPT inconclusive, TDP1 cell CPT 14.6µM
CCN(CC)C(=O)c1ccc(NC(=O)COC(=O)c2ccc3nc(C)c(C)nc3c2)cc1	none (no result: TDP1 cell noCPT, TDP1 cell CPT, IL-1B inflam inh, HT1080 IDH1KD tx, HT1080-NT tox)
CCCCOP(=O)(OCCCC)C(O)c1ccc(Br)cc1 (stereo not drawn)	TDP1 cell noCPT 18.4µM, TDP1 cell CPT 23.1µM
CN(C)c1ccc(CC(=O)N2CCN(Cc3ccccc3)CC(O)C2)cc1 (stereo not drawn)	none (no result: TDP1 cell noCPT, TDP1 cell CPT, IL-1B inflam inh, HT1080 IDH1KD tx, HT1080-NT tox)
COc1cc2c(cc1O)-c1c(O)c(OC)cc3c1[C@H](C2)N(C)CC3	TDP1 cell noCPT inconclusive (no result: IL-1B inflam inh, HT1080 IDH1KD tx, HT1080-NT tox, ALOX12 inh)
CN(c1ccccc1)S(=O)(=O)c1cccc(C(=O)N2CCN(c3ccccn3)CC2)c1	TDP1 cell noCPT 16.4µM, TDP1 cell CPT 18.4µM
N[C@H](C(=O)O)[C@@H]1CC(Cl)=NO1	TDP1 cell noCPT 2.11µM, TDP1 cell CPT 1.68µM (no result: IL-1B inflam inh, HT1080 IDH1KD tx, HT1080-NT tox, ALOX12 inh)
Cc1c(NC(=O)Nc2cccc(C(F)(F)F)c2)sc2nc3n(c(=O)c12)CCC(C)CC3 (stereo not drawn)	TDP1 cell noCPT 18.4µM, TDP1 cell CPT 13µM (no result: IL-1B inflam inh, HT1080 IDH1KD tx, HT1080-NT tox)
O=S(=O)(c1cccc(C(F)(F)F)c1)N1Cc2ccccc2-n2nncc2C1	TDP1 cell noCPT 9.2µM, TDP1 cell CPT 23.1µM
CN1CCc2cc(O)cc3c2[C@H]1Cc1ccc(O)c(O)c1-3	TDP1 cell noCPT 2.59µM, TDP1 cell CPT 1.64µM, HT1080 IDH1KD tx 5.8µM, HT1080-NT tox 8.2µM, ALOX12 inh inconclusive
O=C(CN1CCOCC1)c1ccc2ccccc2c1	none (no result: IL-1B inflam inh, HT1080 IDH1KD tx, HT1080-NT tox, ALOX12 inh)
O=S(=O)(c1ccccc1)N1Cc2ccccc2-n2nncc2C1	TDP1 cell noCPT 20.6µM, TDP1 cell CPT inconclusive
Cn1nc(-c2ccc(F)cc2)cc1[C@H]1CN2CC[C@H]1C[C@@H]2CNC(=O)Nc1ccccc1	none (no result: TDP1 cell noCPT, TDP1 cell CPT, IL-1B inflam inh, HT1080 IDH1KD tx, HT1080-NT tox)
COc1ccc(-c2ccc(OC)c(OC)c2OC)cc1	TDP1 cell noCPT 5.17µM, TDP1 cell CPT 14.6µM, HT1080 IDH1KD tx inconclusive, HT1080-NT tox inconclusive

High-throughput results deposited in PubChem BioAssay by National Center for Advancing Translational Sciences (NCATS).
